Measured values as given in PubChem BioAssay AID493122 (National Center for Advancing Translational Sciences (NCATS), 2011).
Calls of active or inactive are those of the source. How the calls were made is not given here.

Assay: Concentration response cycloheximide confirmation counterscreen for small molecule inhibitors of Shiga toxin
Details: protein synthesis reporter, cells; series mostly up to 76.6 µM

Question: With CN(C(=O)c1ccc2c(=O)n3c(nc2c1)CCCCC3)c1ccccc1 as the compound, how does the outcome read?
Answer: Its outcome is “inactive”.

Question: Which outcome does the source give for CC(C)CNC(=O)c1noc2c1CCCC2 here?
Answer: Its outcome is “inactive”.

Question: With O=C(Nc1ccccc1)c1ccc[nH]1 as the compound, how does the outcome read?
Answer: Its outcome is “inactive”.

Question: Which outcome does the source give for C=CCNC(=O)c1ccc(C)c(Br)c1 here?
Answer: The outcome was “inactive”.

Question: With O=C(CC(c1ccccc1)c1cc(Cl)ccc1O)N1CCCC1 (stereo unspecified) as the compound, how does the outcome read?
Answer: The outcome was “inactive”.

Question: For Cc1cccc(NC(=O)CCN2C(=O)c3ccccc3S2(=O)=O)c1C, which outcome is on record?
Answer: Its outcome is “inactive”.

Question: For CC(=O)c1ccc(N2CCN(S(=O)(=O)c3ccc4c(c3)CC(C)N4C(C)=O)CC2)cc1 (stereo unspecified), which outcome is on record?
Answer: Its outcome is “inactive”.

Question: With CCn1c2ccccc2c2cc(NC(=O)c3cccc([N+](=O)[O-])c3)ccc21 as the compound, how does the outcome read?
Answer: Its outcome is “inactive”.

Question: For O=C(NC1CCCC1)c1cc(Cl)ccc1[N+](=O)[O-], which outcome is on record?
Answer: The outcome was “inactive”.

Question: For CN(C)S(=O)(=O)c1ccc(C(=O)OCC(=O)c2ccc3c(c2)NC(=O)CO3)cc1, which outcome is on record?
Answer: The outcome was “inactive”.

Question: With CCOC(=O)C1(CCCc2ccccc2)CCN(C(=O)CCn2cncn2)CC1 as the compound, how does the outcome read?
Answer: The outcome was “inactive”.

Question: Which outcome does the source give for COc1ccccc1CNC(=O)c1csc2c1CCCC2 here?
Answer: The outcome was “inactive”.

Question: With CN(C)S(=O)(=O)c1ccc(C(=O)Nc2ccc(CN3CCCC3)cc2)cc1 as the compound, how does the outcome read?
Answer: The outcome was “inactive”.

Question: Which outcome does the source give for Cc1cc(C(=O)COC(=O)CNS(=O)(=O)c2ccc3ccccc3c2)c(C)n1-c1ccccc1 here?
Answer: Its outcome is “inactive”.

Question: Which outcome does the source give for CC1CCC/C=C/C2CC(O)CC2C(O)/C=C/C(=O)O1 (stereo unspecified) here?
Answer: The outcome was “inactive”.

Question: Which outcome does the source give for COc1ccc(C(C)(C)C)cc1NC(=O)c1ccc2c(c1)SC1=NS(=O)(=O)CCN12 here?
Answer: The outcome was “inactive”.
